PubChem BioAssay AID1628 (Sanford-Burnham Center for Chemical Genomics, 2009)
Screen size: about 190,000 compounds; about 930 (0.49%) were called active. The list shows a part of the results. Measured potencies and affinities stand elsewhere. A number with no mark means an inactive call.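 Rule for the calls: active = z-score of insulin promoter reporter brightness in nuclei below -3 at 5 µM, with at least 500 cells counted; inconclusive = wells with under 500 cells, flagged as toxic or sparse; inactive = the rest.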

assay: decrease of insulin promoter-GFP reporter – imaging, high-content screening, mouse beta cells (AID 1628); conditions: MIN6 insulin promoter GFP reporter, at 5 µM, active compounds read low

Compound	z-score
N=c1c2c(n(Cc3ccc([N+](=O)[O-])cc3)c3c1CCC3)CCCC2	-3.48 (active)
Cc1cccc(NC(=O)Nc2ccc(C#N)cc2)n1	3.41
Cc1ccc(Nc2nc(Cl)c(C=O)s2)cc1Cl	6.83
COc1cccc(NC(=O)N2CCCC2C(=O)NC(C)C)c1 (stereo unspecified)	-5.72 (active)
Cc1ccc(-c2nc(C#N)c(NCCN3CCCCC3)o2)cc1	-3.25 (active)
COCc1c(C(=O)OCC(=O)c2c(N)n(CC(C)C)c(=O)n(C)c2=O)oc2ccccc12	-4.37 (active)
COc1ccc2c(c1)C(=O)OC2CC(=O)O (stereo unspecified)	0.37
CCCNC(=O)N1CCC(C(=O)c2ccc(Cl)cc2)CC1	3.79
CCOc1ccc(CNC(=O)CCn2c(=O)oc3ccccc32)cc1	3.4
C=CCn1c(-c2csc(-c3ccc(OC)c(OC)c3)n2)n[nH]c1=S	-3.05 (active)
Cc1cccc(OCCNc2nc3c(c(=O)n(C)c(=O)n3C)n2C)c1	4.22
CN(CCCNC(=O)CN1C(=O)CC(C)(C)S(=O)(=O)c2ccccc21)C1CCCCC1	3.03
CCOC(=O)COc1cccc2c(=O)n(CC(=O)NCCc3ccc(OC)c(OC)c3)ccc12	3.56
CCN(C(=O)CSc1nc2cc(C(=O)OC)ccc2c(=O)n1Cc1ccco1)c1cccc(C)c1	4.54
O=[N+]([O-])c1ccc(N/N=C/c2sc(N3CCOCC3)nc2-c2ccccc2)c(S(=O)(=O)Nc2ccccc2Cl)c1	13.1
COc1ccc(CC(=O)NNC(=S)Nc2ccccc2)cc1Cl	2.56
Cc1cccc(Nc2nc(N)nc(CN3CCN(c4ccccc4)CC3)n2)c1	-1.36
CCOc1ccccc1N1CC(O)=C(c2nc3ccccc3s2)C1=N	-3.91 (active)
CCCCN(C)C1=CC2=CC(=C(C#N)C#N)CCC2CC1 (stereo unspecified)	16
CCOc1ccc(N2C(N)=NC(N)=NC2(C)C)cc1	-4.31 (active)
COc1cc(OC)c(OC)cc1C#N	0.13
N#CCc1nc(CSc2nc3ccccc3s2)cs1	4.03
CCOC(=O)Cn1c(=N)n(CCOc2cccc(C)c2)c2ccccc21	-4.7 (active)
CCCCCCN1C=CC(=C/C=C(\C#N)C(=O)OCC)C=C1	16.6

Compound	z-score
O=C1N/C(=N/Nc2ccccc2)S/C1=C\c1ccccc1	3.19
CC(=O)Nc1ccc(N2CCc3c(C)c(C#N)c4nc5ccccc5n4c32)cc1	3.8
COC(=O)c1[nH]c2cccc(Cl)c2c1NC(=O)CN(C)C1CCCCC1	3.5
Cc1c(C(c2ccc([N+](=O)[O-])cc2)c2c(C)n(C)n(-c3ccccc3)c2=O)c(=O)n(-c2ccccc2)n1C	4.14
Cc1noc(/C=C/c2ccc(-c3ccccc3Cl)o2)c1[N+](=O)[O-]	8.03
Cc1cc(NC(=O)c2cccc(S(=O)(=O)N3CCCCCC3)c2)n(-c2ccccn2)n1	-3.67 (active)
COc1cccc(/C=N/n2c(=O)[nH]c3ccccc32)c1OC	-4.61 (active)
CCOC(=O)N1CCC(NC2CCCCCCC2)CC1	0.8
CCN(CC)CCN(Cc1cc2ccc(C)cc2[nH]c1=O)C(=O)NC1CCCCC1	-4.95 (active)
COCCNC(=S)N/N=C(\C)c1ccc2cc(OC)ccc2c1	3.43
Fc1ccc(NC(=S)NNc2ncc(C(F)(F)F)cc2Cl)c(F)c1	-3.64 (active)
c1ccc(-c2csc(-n3cnnn3)n2)cc1	3.13
Cc1nc2c(ccc3nc(NC(=O)C4CC4)sc32)s1	2
Oc1ccc(CN2CCC(Cc3ccccc3)CC2)c2cccnc12	-5.12 (active)
COc1cccc(NC(=O)N2CCN(c3nnnn3-c3ccccc3)CC2)c1	3.09
CN(C)c1ccc(/C=C2\SC(=S)N(Nc3ncc(C(F)(F)F)cc3Cl)C2=O)cc1	4.86
O=[N+]([O-])c1ccc(Cc2nnc(-c3ccccc3Cl)o2)cc1	2.55
O=c1cc2oc3cc(O)c(O)cc3c(-c3ccccc3O)c-2cc1O	15.3
COc1cc(/C=C/C(=O)c2ccccc2O)cc(OC)c1OC	-0.68
CCN(CC)CCn1c(=S)[nH]c2ccc(Cl)cc2c1=O	3.97
S=C(N/N=C/c1cccs1)NC1CC2CCC1C2 (stereo unspecified)	-3.1 (active)
CN1CC=C2C(C#N)=C(N)C(C#N)(C#N)[C@H](c3cccs3)[C@H]2C1	10.3
CC12CCC(C/C1=N/O)C2(C)C (stereo unspecified)	0.65
CCc1ccc(N2CC(O)(c3cccs3)[N+]3=C2SCCC3)cc1 (stereo unspecified)	-3.76 (active)

Compound	z-score
O=C(Cn1nnc(-c2ccc(S(=O)(=O)N3CCCC3)cc2)n1)Nc1ccccc1-n1cccc1	-4 (active)
N#CC(C#N)=C1C=C2C=C(N3CCOCC3)CCC2CC1 (stereo unspecified)	15.6
CCOc1ccc(NC(=O)NC2CC(=O)N(c3ccc(OC)cc3)C2)cc1 (stereo unspecified)	2.29
Cn1ncc2c1ncn1nc(CCc3ccccc3)nc21	3.58
CCCCNC(=O)CSc1cc(=O)n(C)c2ccccc12	-4.57 (active)
COc1ccccc1C(=O)NNC(=O)C(=O)NC(C)(C)C	3.28
COc1ccccc1N1CCN(c2cc(C)nc3nc(C)nn23)CC1	1.58
O=C(O)c1ccccc1N/N=C/c1c(Sc2nnnn2-c2ccccc2)nc2ccccn2c1=O	9.93
CCOC(=O)c1sc2cc([N+](=O)[O-])cc(SCC(C)C)c2c1N	13.9
CN(C)c1ccc(/C=C2\SC(=O)N(CCc3nnc(N)s3)C2=O)cc1	3.27
O=C(Nc1ccccc1)N1CCSc2ccccc21	-3.05 (active)
N#C/C(=C\C1=C(N2CCOCC2)C(=C/c2cccc([N+](=O)[O-])c2)/CC1)C(=O)Nc1ccccc1F	3.07
Cc1ccc(C2(C(F)(F)F)N=C3Sc4cc(C)ccc4N3C(=O)N2)cc1 (stereo unspecified)	3.48
O=C(O)c1ccccc1NN=C1CCCCC1	-4.39 (active)
O=C(OCC(=O)N1CCN(C(=O)c2ccco2)CC1)c1ccccc1OCc1ccccc1	11.8
CS(=O)(=O)Nc1ccc(C(=O)Nc2ccccc2C(=O)N2CCCC2)cc1	-4.1 (active)
CC(OC(=O)c1ccc(S(=O)(=O)NCc2ccco2)cc1)C(=O)Nc1ncc(Cl)cc1Cl (stereo unspecified)	-5.26 (active)
CCOc1ccc(C2C(C#N)=C(N)SC(N)=C2C#N)c(OCC)c1	-3.06 (active)
CN(C)c1ccc(/C=C(\C#N)C(=O)Nc2nc3c(s2)CCN(Cc2ccccc2)C3)cc1	15.1
COc1ccc(C(=O)/C=C/c2ccccc2)c(O)c1	-0.73
CCOc1ccc(NC(=O)C2CCC(C)(C(=O)O)C2(C)C)cc1 (stereo unspecified)	3.64
O=[N+]([O-])c1ccc(/C=C/C2=NN(c3ccccc3)C(c3ccco3)C2)o1 (stereo unspecified)	12.4
Cc1ccc(NS(=O)(=O)c2cc([N+](=O)[O-])ccc2N/N=C/c2sc(N3CCOCC3)nc2-c2ccccc2)c(C)c1	11
Cc1cc(OCC(=O)NCc2cccnc2)ccc1[N+](=O)[O-]	-4.17 (active)

Compound	z-score
CN(C)C(=S)N=Nc1[nH]c2ccccc2c1O	-5.59 (active)
Cc1c(-c2ccc(O)cc2)nc2nc(-c3ccccc3)c(-c3ccccc3)nn12	17.8
CC(C)N1CC=C2C(C#N)=C(N)C(C#N)(C#N)C(c3ccccc3)C2C1 (stereo unspecified)	5.63
c1ccc2c(c1)CCN(CCCNc1nc3ccccc3n3cnnc13)C2	-3.05 (active)
CC(C)Cn1cnc2c1c(=O)n(C)c(=O)n2C	-0.43
COCCCn1cc(C(=O)c2cc(Br)ccc2O)cc(C#N)c1=O	2.45
CCc1cc(C(=O)OC)c(NC(=O)CC2Sc3ccc(C(F)(F)F)cc3NC2=O)s1 (stereo unspecified)	3.33
CC(C)Oc1ccccc1C1CC(=O)Nc2cc3c(cc21)OCCO3 (stereo unspecified)	-4.18 (active)
CCN(CC)c1ccc(/C=C2\SC(=O)N(C(C)C)C2=O)o1	17.4
COc1ccc(C2C(=O)c3ccccc3C2=O)cc1OC	3.02
O=C(CSc1nc2ccc(Cl)cc2o1)NCc1ccc2c(c1)OCO2	3.95
Clc1cccc(-c2cc3nc4c(c(N5CCNCC5)n3n2)CCCC4)c1	-0.83
CCN(Cc1ccccc1)C(c1cccs1)c1nnnn1C1CCCCC1 (stereo unspecified)	-3 (active)
O=C(Nc1nc(-c2cccs2)cs1)c1ccc(Cl)s1	-3.6 (active)
COC(=O)c1ccc(N2CCN(S(=O)(=O)c3ccc4ccccc4c3)CC2)c([N+](=O)[O-])c1	-4.04 (active)
COc1ccc(S(=O)(=O)N2CCN(c3ccc4nnc(-c5ccc(F)cc5)n4n3)CC2)cc1	-4.36 (active)
O=C(c1ccc2c(c1)OCO2)N1CCc2ccccc2C1	-0.76
COc1cccc(-c2nc(N3CCCCC3C)c3ccccc3n2)c1O (stereo unspecified)	-3.15 (active)
CCC(=O)OCC(=O)c1c(N)n(Cc2ccccc2)c(=O)n(C)c1=O	3.29
Cc1ccccc1C(=O)NC1CCN(C(=O)N2CCOCC2)CC1	1.27
O=C(NCCN1CCCC1)C1(S(=O)(=O)c2ccc(Cl)cc2)CC1	3.06
CCOC(=O)C1=C(C)OC(N)=C(C#N)C1c1cc(SCC)oc1C (stereo unspecified)	0.96
O=C(/C=C/c1ccco1)Oc1cc(Br)cc(/C=N/NC(=O)c2ccccc2O)c1	-4.99 (active)
Cc1cc(C)nc(NC2=NCC(=O)N2c2ccc(Cl)cc2)n1	-3.4 (active)
